Screening data (PubChem BioAssay)
Shown are actives, neighbours in structure and some others; about 4.5% of the full set was active somewhere.
EBNA-1 inhibitor: EBNA-1 DNA-binding inhibitors, primary screen, biochemical, fluorescence polarization. 300,000 tested, 0.34% active. inhibition, % at 14.8 µM. AID 1950, 2009; in the data active means inhibition above about 28%
TPT1 inh: Candida albicans TPT1 enzyme inhibitors, primary screen, biochemical, fluorescence polarization. tRNA 2'-phosphotransferase TPT1 (Candida albicans SC5314). recombinant caTPT1, FP RNA substrate dephosphorylation. inhibition, % at 5 µM. 300,000 tested, 0.81% active. AID 1962, 2009;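 active means inhibition above the mean of all tested compounds plus 3 SD, set per screening campaign, cut at about 24% in these data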;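 further: plate controls were DMSO alone for no effect and ferristatin control at 100 nM for full effect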
NR3A LBD binder: binders of NR3A ligand-binding domain, primary screen, biophysical, differential scanning fluorimetry, uHTS; 340,000 tested, 2.5% active; Glutamate receptor ionotropic, NMDA 3A (GRIN3A) ligand-binding domain; Tm shift relative to glycine control, % at 25 µM; AID 1259313, 2017; NR3A LBD differential scanning fluorimetry, Tm shift; 0% = protein alone, 100% = glycine-bound protein;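 active means melting temperature shift of at least 10% of the positive control shift, at one fixed dose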
ZTA DNA inh: counter-screen for EBNA-1 inhibitors: inhibitors of Epstein-Barr virus ZTA. ZTA-DNA binding, fluorescence polarization. 320,000 tested, 0.15% active. AID 2234. inhibition, % at 11 µM. P03206; in the data active means inhibition above about 33%
Target sequence (P03206 whole entry, looked up): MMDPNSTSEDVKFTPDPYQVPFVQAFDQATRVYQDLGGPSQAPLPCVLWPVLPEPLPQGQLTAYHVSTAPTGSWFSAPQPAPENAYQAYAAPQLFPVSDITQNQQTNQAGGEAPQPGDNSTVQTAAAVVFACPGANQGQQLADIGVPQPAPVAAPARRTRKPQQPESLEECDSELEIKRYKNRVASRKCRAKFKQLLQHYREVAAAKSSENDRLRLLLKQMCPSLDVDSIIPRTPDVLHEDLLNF
dFosB act: activators of delta FosB homodimer, primary screen, biochemical, fluorescence polarization, TAMRA-CDK5 oligo, single point; Protein FosB (Mus musculus), P13346; purified delta FosB; percent of positive-control signal above neutral wells; activation, % at 25 µM; 340,000 tested, 0.99% active; AID 493131, 2011;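 active means mean activation above about 17%, with every replicate also reaching it, limit read from the data, passing the limit was not always enough; inconclusive means only one of the two conditions met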
Target sequence (P13346 whole entry, looked up): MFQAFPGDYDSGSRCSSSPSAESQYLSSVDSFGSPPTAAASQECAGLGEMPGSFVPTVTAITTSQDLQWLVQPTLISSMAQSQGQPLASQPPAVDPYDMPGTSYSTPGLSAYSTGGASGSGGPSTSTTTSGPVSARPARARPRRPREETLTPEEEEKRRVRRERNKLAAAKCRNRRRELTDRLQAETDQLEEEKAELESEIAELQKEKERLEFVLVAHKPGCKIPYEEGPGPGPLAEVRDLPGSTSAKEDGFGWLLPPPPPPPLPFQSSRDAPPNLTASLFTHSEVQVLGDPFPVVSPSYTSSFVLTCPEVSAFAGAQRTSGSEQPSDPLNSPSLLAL
Rpn11 block: Rpn11 (PSMD14) deubiquitinase inhibitors, primary screen, biochemical, fluorescence polarization, uHTS; 360,000 tested, 0.59% active; human 26S proteasome, Ub4-pepOG fluorescence polarization; 20S core pre-blocked with epoxomicin; inhibition, % at 20 µM; 26S proteasome non-ATPase regulatory subunit 14 (Homo sapiens), O00487;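 active means inhibition at 20 µM, scaled to each plate's controls, above about 33%, limit read from the data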
Starred values were filed as active, the others as inactive; ? = inconclusive; / = no result given; + = active, no number.

SMILES | EBNA-1 inhibitor | TPT1 inh | NR3A LBD binder | ZTA DNA inh | dFosB act | Rpn11 block
CN(C)CCNC(=O)c1cccc2nc3cccc(F)c3nc12 | / | / | 1 | / | 33* | 4
Cc1ccc(C(=O)OC/C(O)=C(\C#N)c2nc3ccccc3[nH]2)cc1S(=O)(=O)N1CCOCC1 | 9 | 7 | -8 | 8 | 11 | 34
Cc1cc(-c2ccccc2)nc(SCc2ccc(C(=O)O)cc2)n1 | / | / | 1 | / | -8 | -1
COc1ccc(CC(=O)Nc2cccc(-c3nnc(-c4ccc(C)cc4)o3)c2)cc1OC | 11 | 1 | -6 | 10 | -15 | -4
COC(=O)c1ccc(NC(C(=O)OC)C(C)C)c([N+](=O)[O-])c1 (stereo unspecified) | -13 | 0 | 9 | -10 | -6 | -6
CC1CCCN(S(=O)(=O)c2ccc(C(=O)Nc3ccccc3-c3nc4ccccc4[nH]3)cc2)C1 (stereo unspecified) | -13 | 1 | 34* | -7 | -11 | 6
O=C(CNS(=O)(=O)c1cccc(Cl)c1)Nc1ccc(-c2nc3ccccc3s2)cc1 | 55* | 15 | 23* | 14 | -6 | 26
Oc1cccc(/C=N/Nc2cccc3cccnc23)c1 | / | / | 32* | / | -9 | -1
CCC1CCc2c(sc(NC(=O)CSc3nc(-c4ccco4)cc(C(F)(F)F)n3)c2C#N)C1 (stereo unspecified) | 3 | 0 | 12* | -2 | -7 | -2
Cc1ccc([N+](=O)[O-])cc1NC(=O)c1ccc(-c2ccccc2)cc1 | 20 | -7 | -1 | -11 | 0 | 4
C/C(=N\Nc1nncc2ccccc12)c1ccc(O)cc1 | -8 | 0 | 8 | -3 | -3 | 1
COCCN(C(=O)COc1ccccc1C#N)c1c(N)n(Cc2ccccc2)c(=O)[nH]c1=O | 1 | 4 | 1 | -8 | 4 | 7
CCN(CC)C(=S)SC1CCCCN(C(=O)c2ccccc2)C1=O (stereo unspecified) | 2 | -3 | -2 | 3 | -9 | 11
Cc1csc2nc(SCC(=O)Nc3ccccc3F)[nH]c(=O)c12 | -2 | 2 | 2 | 7 | 24* | 6
CCn1c2ccccc2c2cc(/C=N/NC(=O)c3ccc(O)cc3)ccc21 | 0 | -3 | 38* | -10 | 11 | -6
CCOc1ccc(CNC(=O)c2ccc(NC(=O)C3=CSCCO3)cc2)cc1 | 9 | 3 | 4 | 14 | 0 | -7
Cc1ccc(-c2cc(-c3ccccc3[N+](=O)[O-])[nH]n2)c(O)c1 | -7 | 0 | 2 | 6 | -11 | 3
CN1CCN(C2=Nc3cc(F)ccc3Cc3ccccc32)CC1 | 10 | -4 | / | -20 | / | /
O=C(Nc1cccc(C(F)(F)F)c1)NC1CCN(S(=O)(=O)c2ccc(F)cc2)CC1 | 4 | -2 | 19* | 2 | -7 | 1
O=c1oc2ccccc2cc1-c1csc(Nc2nc3c(F)cccc3s2)n1 | -1 | 4 | 23* | -13 | -1 | 31
COC(=O)c1ccc(C(=O)OC)c(NC(=O)COC(=O)CC2CC3CCC2C3)c1 (stereo unspecified) | 14 | -1 | 19* | 15 | -5 | -8
Cc1nnsc1C(=O)N/N=C/c1ccc2ccccc2c1O | 0 | 110* | -4 | -11 | -2 | /
Clc1cccc(/C=N/Nc2ncnc3ccccc23)c1 | 14 | -1 | 14* | 13 | -9 | 4
CCOC(=O)c1sc(NS(=O)(=O)c2ccccc2Cl)nc1C | 3 | 0 | -12 | 3 | 1 | 0
N#C/C(=N\Nc1ccc(S(=O)(=O)N2CCc3ccccc32)cc1)C(N)=S | -11 | 13 | 23* | -5 | -9 | 8
SMILES | EBNA-1 inhibitor | TPT1 inh | NR3A LBD binder | ZTA DNA inh | dFosB act | Rpn11 block
N=C(N)c1ccc(N=Nc2c(O)ccc3c2[nH]c2ccccc23)cc1 | / | / | 29* | / | -253 | 24
CN1CCN(c2cc(-c3cccc(C(=O)O)c3)nc3ccnn23)CC1 | / | / | / | / | / | -1
O=C(Nc1nccs1)c1ccc(-c2ccc(F)cc2)o1 | 14 | -2 | -17 | 16 | -19 | -8
COc1cc(C2c3c([nH]c(=O)[nH]c3=O)Nc3ccc4ccccc4c32)cc(OC)c1OC (stereo unspecified) | 0 | 2 | 30* | 6 | -6 | -1
COc1cccc(CC2(CO)CCCN(Cc3c(C)cc(C)cc3-n3cccn3)C2)c1 (stereo unspecified) | 1 | 0 | -2 | 9 | -4 | 7
C=CCn1c(=NC(=O)c2ccc(S(=O)(=O)N3CCCc4ccccc43)cc2)sc2cc(S(N)(=O)=O)ccc21 | -7 | -2 | 13* | -8 | 14 | 5
CCCc1c(C(=O)N/N=C/C(C)=C/c2ccco2)nnn1-c1nonc1N | -5 | 1 | 16* | -6 | -11 | 9
O=C(CSc1nc2ccccc2c(=O)n1Cc1ccccc1)NCc1ccco1 | 8 | -3 | -1 | -9 | -12 | 1
Cc1cc(C)c(NC(=O)CN(C)C(=O)CNC(=O)c2cccs2)c(C)c1 | / | / | 0 | -11 | -7 | -7
O=C(NC(=S)Nc1cc(-c2nc3ccccc3[nH]2)ccc1Cl)c1ccc2c(c1)OCO2 | 10 | -2 | 18* | 8 | -19 | 8
CCN(CC)S(=O)(=O)c1ccc(Cl)c(NC(=O)COC(=O)c2ccc([N+](=O)[O-])o2)c1 | 2 | 1 | -2 | 8 | -7 | 4
CCn1nnnc1-c1ccc(OC)c(S(=O)(=O)Nc2ccccc2OC)c1 | / | / | / | / | / | 0
CCOC(=O)c1c(CSc2ccccc2)n(C)c2ccc(O)c(CN3CCOCC3)c12 | -2 | -3 | 14* | -1 | -6 | 2
Cc1ccc(C=C2C=C(c3ccccc3)OC2=O)cc1 | / | / | / | / | / | 10
COC(=O)c1cc(NC(=S)NCc2ccc(Cl)cc2)cc(C(=O)OC)c1 | 7 | 1 | 25* | -13 | -2 | 0
O=C(CSc1nc(Nc2ccccc2)nc(N2CCOCC2)n1)Nc1ccc([N+](=O)[O-])cc1 | -6 | -5 | 15* | -12 | 11 | -13
O=C(CN1CCN(c2ccc(F)cc2)CC1)Nc1ccc(S(=O)(=O)N2CCOCC2)cc1 | 6 | -2 | 1 | 3 | -3 | 10
Cn1nc(CC(=O)Nc2ccc(N3CCN(C(=O)OC(C)(C)C)CC3)cc2)c2ccccc2c1=O | 4 | -2 | 3 | -1 | 21* | 8
O=C(CSc1nc2ccccc2[nH]1)c1c[nH]c2ccccc12 | -3 | 3 | 14* | 11 | -4 | 9
